Data reported in ChEMBL document CHEMBL4513149, “CO-ADD screening of MMV (CH) - MMV compounds” (2021).
Entries with a potency or affinity are not part of this list.

Experiments:
Klebsiella pneumoniae = details: Concentration 20 uM; ASSAY_TEST Inhibition of Bacterial Growth; detection method Absorption (OD600); MEDIA CAMHB; plate type 384well; NBS; CORNING #3640; time 18 hr
Candida albicans = details: 20 µM
Cryptococcus neoformans = details: Concentration 20 uM; ASSAY_TEST Inhibition of Fungal Growth; detection method Resazurin; Absorption (OD600-OD570); plate type 384well; NBS; CORNING #3640

Compound	Inhibition (Klebsiella pneumoniae) [%]	Inhibition (Candida albicans) [%]	Inhibition (Cryptococcus neoformans) [%]
N#Cc1nc(-c2ccccc2F)oc1NCCc1ccccc1	12.11	6.96	-3.78
O=C(C1CCN(c2nnc(-n3cccc3)s2)CC1)N1CCC(Cc2ccccc2)CC1	11.79	4.63	-9.35
Nc1ncnc2c1c(Cc1cccc3ccccc13)nn2CC1CCNCC1	-3.02	2.11	-1.33
CC(C)(C)OC(=O)N1CCN(c2nccc(-c3ccc(-c4ccc(Cl)cc4)s3)n2)CC1	5	3.84	-6.76
COC(=O)c1ccc(F)cc1NS(=O)(=O)c1cccc(-c2cnn(Cc3ccccc3)c2)c1	14.02	6.83	12.85
O=C(C1CCCCC1)N1CC(=O)N2CCc3ccccc3C2C1 (stereo not given) [PRAZIQUANTEL]	12.46	4.53	-6.4
Cn1ncc2c(N3CCOCC3)nc(NCCc3c[nH]c4ccccc34)nc21 [TDR79432]	9.02	4.1	-8.59
c1ccc(Oc2ccc(-c3cncc(-c4ccc5[nH]ccc5c4)n3)cc2)cc1	5.9	4.38	-8.14
COc1ccc(CN2CCOc3ccc(C(C)(O)CN(C)C)cc3C2)cc1C (stereo not given)	16.19	4.72	-11.35
NC(=O)c1cc(-c2ccsc2)ccc1OCCOc1ccccc1	14.24	1.34	-0.49
CS(=O)(=O)N1CCC(CCn2nc(Cc3cccc4ccccc34)c3c(N)ncnc32)CC1	2.11	3.38	-7.27
COC(=O)C1=C(C)NC(C)=C(C(=O)OC(C)C)C1c1cccc2nonc12 (stereo not given) [ISRADIPINE]	6.29	4.19	-10.15
Cc1ccc2nc(C)c(-c3ccn(Cc4ccccc4)n3)n2c1	14.88	3.75	-8.36
O=C(Nc1ccccc1-c1nc2c(C(=O)O)cccc2o1)c1ccccc1	1.94	5.59	-2.58
CC(=O)O.CC(=O)O.Nc1ncnc2c1ncn2[C@@H]1O[C@H](COS(=O)(=O)NC(=O)c2ccccc2O)[C@@H](O)[C@H]1O	14.67	1.66	-8.69
O=C(Nc1nc(-c2ccccn2)cs1)c1cncn1-c1ccccc1	11.31	1.74	-8.18
COc1cc(-c2cc(-c3ccc(S(C)(=O)=O)cc3)cnc2N)ccc1O	7.56	3.91	-7.2
Cc1cc2ccccc2n1CC(=O)N1CC(C(=O)N2CCCCC2)Oc2ccccc21 (stereo not given)	14.31	4.16	-5.34
COc1ccccc1OCCCCn1c(C2CC2)nc2ccccc21	10.24	1.96	-4.4
CC1=Nc2ccc(Cl)cc2C(O)(c2ccc(C)cc2)N1CCN1CCCCC1 (stereo not given)	18.59	3.13	-4.53
NCC(=O)N1CCn2c(nc(-c3ccccc3)c2Nc2ccc3c(c2)OCO3)C1	4.52	3.31	7.53
c1ccc(Oc2ccc(-c3cc(C4CCOCC4)[nH]n3)cc2)cc1	16.38	7.75	0.97
O=C(Nc1nc(-c2ccccn2)cs1)C1CC1c1ccccc1F (stereo not given)	21.19	5.33	-9.59
Cc1ccc(-c2cc(C(=O)Nc3cccnc3)c3cc(Br)ccc3n2)cc1	15.62	4.34	-8.45
CN1CCCC1CCO[C@](C)(c1ccccc1)c1ccc(Cl)cc1.O=C(O)/C=C/C(=O)O (stereo not given in full)	21.77	1.54	-7.21
N#CCN(CCCCN1CCN(c2ccc(F)cc2)CC1)C(=O)OCc1ccccc1	11.82	2.42	-5.61
O=C(c1ccc(NCCO)cc1)C1C[C@H]1c1ccc(Cl)cc1 (stereo not given in full)	5.98	6.88	2.16
Clc1cccc(CO[C@H]2CCc3ccccc3[C@@H]2n2ccnn2)c1	8.29	10.9	-3.55
Cc1ccc(NC(=O)CC2COc3ccccc3O2)cc1Cl (stereo not given)	11.14	2.65	-13.17
Cc1ccc(C(=O)Nc2ccc(S(=O)(=O)O)c3cc(S(=O)(=O)O)cc(S(=O)(=O)O)c23)cc1NC(=O)c1cccc(NC(=O)Nc2cccc(C(=O)Nc3cc(C(=O)Nc4ccc(S(=O)(=O)O)c5cc(S(=O)(=O)O)cc(S(=O)(=O)O)c45)ccc3C)c2)c1 [SURAMIN]	17.11	39.2	2.45
